# Measured values taken from PubChem BioAssay AID624167 (Sanford-Burnham Center for Chemical Genomics, 2012).
# Assay: Peg3 promoter luciferase inhibitors, potency, dose response, cell-based, HeLa, CREF/GAPDH counter-screen panel (AID 624167)
# Settings: CREF/GAPDH counter-screens; run 1, dose range 1, at 100 µM (top of the series)
row,SMILES,inhibition
1,O=C(CCl)N1c2ccccc2Sc2ccc3ccccc3c21,100%
2,COc1cccc2c1C(=O)c1c(O)c3c(c(O)c1C2=O)CC(O)(C(C)=NNC(=O)c1ccc(Cl)c(Cl)c1)CC3OC1CC(N)C(O)C(C)O1 (stereo not drawn),92%
3,COc1ccc(C(NC(=O)C(C)C)c2ccc3cccnc3c2O)cc1 (stereo not drawn),31.4%
4,CN(C)CC1CCC/C(=C\c2ccc(OC(=O)c3ccc(Cl)cc3)cc2)C1=O (stereo not drawn),76%
5,O=C1C=CC(=O)N1c1ccc(-c2nc3ccccc3o2)cc1,100%
6,Cc1ccc(C)c(S(=O)(=O)N2CCN(c3ncnc4sccc34)CC2)c1,62.6%
7,O=C(c1ccco1)N1CCN(C(c2ccccc2Cl)c2nnnn2Cc2cccs2)CC1 (stereo not drawn),69.4%
8,O=C(N/N=C/c1ccc(Cl)c([N+](=O)[O-])c1)c1cc(-c2ccc3c4c(cccc24)CC3)n[nH]1,75.4%
9,CS(=O)(=O)Nc1cccc(NC(=O)C2Cc3c(-c4ccccc4)ccnc3O2)c1 (stereo not drawn),0.156%
10,CC1=CC2C(C(O)CC3(C)C2CC(C)C32OCOC23COCO3)C2(C)C/C(=C\O)C(=O)C=C12 (stereo not drawn),99.5%
11,O=C(O)c1ccc(N/N=C/c2ccc(OC(=O)c3cccc(Cl)c3)cc2)cc1,96.4%
12,CC(=O)NC(c1ccc(Cl)cc1Cl)c1ccc2cccnc2c1O (stereo not drawn),55.7%
13,CCc1ccn2cc(-c3ccc4c(c3)OCO4)nc2c1,92.7%
14,CCOc1cccc(/C=N/NC(=S)Nc2cc(S(=O)(=O)N3CCOCC3)ccc2N2CCOCC2)c1O,-13.9%
15,C=CCc1cccc(/C=N/NC(=O)C(C)Nc2cccc(C)c2)c1O (stereo not drawn),29%
16,Cc1cc(C)c(C)c(S(=O)(=O)N2CCN(C(=O)c3cc(=O)[nH]c4ccccc34)CC2)c1C,71.8%
17,CC(C)(C)c1ccc(Oc2ccc(N)cc2)cc1,90.1%

row,SMILES,inhibition
1,O=C(COc1ccc2c(c1)CCC2)Nc1ccccn1,95.2%
2,OCCCNc1nccc(-c2cc(Nc3cccc(Cl)c3)ncn2)n1,34.2%
3,COc1cc(OC)c2cc(C(=O)N/N=C/c3ccccc3O)[nH]c2c1,79.9%
4,O=c1c2ccccc2sc2nc(CCl)nn12,100%
5,COc1cc(/C=C2\SC(=Nc3ccccc3OC)NC2=O)ccc1O,43.9%
6,CCN(CC)S(=O)(=O)c1cccc(C(=O)N/N=C(\C)c2ccc(O)cc2O)c1,-75.3%
7,O=C(Nc1ccccc1C(=O)Nc1nnc(C(F)(F)F)s1)c1ccccc1,60.8%
8,CCc1ccc(/C=C2\SC(=S)N(CCCC(=O)Nc3ccccn3)C2=O)cc1,78.8%
9,CN(O)C(=S)c1ccccc1,3.97%
10,O=C(Nc1ccccc1)c1nc[nH]c1C(=O)NCCCCCCNC(=O)c1[nH]cnc1C(=O)Nc1ccccc1,-2.1%
11,O=C(O)c1ccc(CN2C(=O)c3cccc4c([N+](=O)[O-])ccc(c34)C2=O)cc1,99.1%
12,Cc1cc(Br)ccc1NC(=O)CNC(=O)Cn1ncc(Cl)c(Cl)c1=O,98.5%
13,Cc1oc(-c2ccc3c(c2)OCCO3)cc1C(=O)O,98.6%
14,CCCCC(=O)NC(c1ccc(OC)cc1)c1ccc2cccnc2c1O (stereo not drawn),21.2%
15,CCCn1nc(C(=O)Nc2nc(-c3ccccn3)cs2)c2ccccc2c1=O,13.9%
16,CC(/C=C/c1ccccc1)=N/NC(=O)c1cc([N+](=O)[O-])cc([N+](=O)[O-])c1,5.41%
